From PubChem BioAssay (Tox21)
Results filed as inconclusive are left out. A number with no mark means an inactive call. Unless noted, calls follow the shape of the dose curve; as a rule, active = well fitted cell-killing curve with a large enough effect in the repeat runs (not every such curve was filed as active); inconclusive = weak or mixed curves, or effect the other way; inactive = no such curve, though single readings can be large or run the other way.

Biological target: Bile acid receptor (Homo sapiens) (UniProt Q96RI1)
Assay: qHTS assay to identify small molecule antagonists of the farnesoid-X-receptor (FXR) signaling pathway (AID 743217; active = well fitted inhibition curve with a large enough effect in the signal ratio in the repeat runs, not every such curve was filed as active; the % refers to the signal ratio)
Details: HEK293T FXR-UAS-bla, beta-lactamase ratio, CDCA-stimulated, 16 h; series mostly up to 62.6 µM; activity change, negative = inhibition: at the top concentration
In short: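 Beta-lactamase reporter under UAS control in HEK 293T cells; compound exposure 16 h at 37 °C in the presence of chenodeoxycholic acid (50 uM final); signal from B/G FRET substrate after 2 h at room temperature.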
% is scaled to controls: 0 for no effect and ±100 for the full control effect.

Chain of Bile acid receptor (Homo sapiens) (Q96RI1 whole entry, looked up): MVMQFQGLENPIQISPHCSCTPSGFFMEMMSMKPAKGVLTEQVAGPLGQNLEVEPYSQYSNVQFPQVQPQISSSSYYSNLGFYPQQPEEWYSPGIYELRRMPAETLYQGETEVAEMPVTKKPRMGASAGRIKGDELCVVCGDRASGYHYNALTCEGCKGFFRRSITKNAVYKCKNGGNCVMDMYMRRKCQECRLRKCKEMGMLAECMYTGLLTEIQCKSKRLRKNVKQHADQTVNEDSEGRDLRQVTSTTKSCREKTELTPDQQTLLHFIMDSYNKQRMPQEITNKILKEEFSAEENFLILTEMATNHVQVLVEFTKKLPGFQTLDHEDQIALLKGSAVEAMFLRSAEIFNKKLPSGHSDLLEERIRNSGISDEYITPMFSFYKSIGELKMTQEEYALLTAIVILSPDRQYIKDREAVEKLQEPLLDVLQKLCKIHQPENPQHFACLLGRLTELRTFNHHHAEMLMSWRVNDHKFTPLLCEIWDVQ

SMILES | activity change, negative = inhibition
CCCCC(=O)Cl | 3.83% [at 81.1 µM]
CCCCCCI | -9.05%
CC(C)[N+](=O)[O-] | -0.297%
OC(c1ccccc1)(c1ccccc1)C1CCNCC1 | -3.3%
CN1CCN(C(=O)O[C@H]2c3nccnc3C(=O)N2c2ccc(Cl)cn2)CC1 | 0.972%
NC(=S)C(N)=S | -9.81%
Cc1ncc(CNC(=O)N(CCCl)N=O)c(N)n1 | 2.42%
CNC(=O)Oc1ccccc1C1OCCO1 | 4.46%
O=[N+]([O-])c1cccc2cccnc12 | 5.2% [at 81.1 µM]
OCCBr | 2.28%
CC(C)(C)NCC(O)c1cc(Cl)c(N)c(Cl)c1 (centres undefined) | 10.4%
CC(N)=S | 5.96%
O=[N+]([O-])c1ccc2c3c(cccc13)CC2 | 1.98%
CCOP(=O)(OCC)OP(=O)(OCC)OCC | -2.09%
C[C@@H]1CN(C2CCC(C#N)(c3ccc(F)cc3)CC2)CC[C@]1(C(=O)O)c1ccccc1 (some centres undefined) | 7.86%
N#CC(CCc1ccc(Cl)cc1)(Cn1cncn1)c1ccccc1 (centres undefined) | -10.6%
ClC(Cl)C(Cl)Cl | 1.9% [at 81.1 µM]
CNC(=O)Oc1ccc(N(C)C)c(C)c1 | 0.707%

Test system: not listed separately
Assay: qHTS assay to identify small molecule agonists of the farnesoid-X-receptor (FXR) signaling pathway - cell viability counter screen (AID 743218; active = well fitted cell-killing curve with a large enough effect in the repeat runs; also: nearly all actives have a fitted effect of over 45% in size)
Details: FXR-bla HEK293T viability, CellTiter-Glo luminescence, 16 h; series mostly up to 62.6 µM; viability change, negative = cytotoxic: at the top concentration
In short: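 In GeneBLAzer FXR-UAS-bla HEK 293T cells, compounds act for 16 h at 37 C. Cell viability is then scored in the reporter wells by CellTiter-Glo, 30 min at RT, luminescence.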

SMILES | viability change, negative = cytotoxic
C[C@]12CC[C@H]3[C@@H](CC=C4C[C@@H](O)CC[C@@]43C)[C@@H]1CC[C@@H]2O | -3.37%
CCCCCCI | 3.56%
CC(C)[N+](=O)[O-] | 10.8%
CC(Cl)(Cl)[N+](=O)[O-] | 1.48%
C=C(C)CN(CC)c1c([N+](=O)[O-])cc(C(F)(F)F)cc1[N+](=O)[O-] | 16.6%
O=C1c2ccccc2C(=O)c2ccccc21 | -2.95% [at 29.1 µM]
COc1cc(OC)nc(Oc2cccc(Oc3nc(OC)cc(OC)n3)c2C(=O)O)n1 | -4.63%
Cc1cc(C)nc(Nc2ccccc2)n1 | 14.4%
OCCBr | 1.8%
O=C(Nc1ccccc1)c1ccccc1I | 17.2%
CC(C)(C)NCC(O)c1cc(Cl)c(N)c(Cl)c1 (centres undefined) | 3.63%
CC(N)=S | 8.3%
O=[N+]([O-])c1ccc2c3c(cccc13)CC2 | 14.2%
CCC(=O)C(CCN(C)C)(c1ccccc1)c1ccccc1 | 7.59%
N#CC(CCc1ccc(Cl)cc1)(Cn1cncn1)c1ccccc1 (centres undefined) | 7.13%
ClC(Cl)C(Cl)Cl | 11.4% [at 81.1 µM]
CC1CCC(=O)O1 (centres undefined) | 9.69%
CS(=O)(=O)c1cc(C(F)(F)F)ccc1C(=O)c1cnoc1C1CC1 | -3.19%
COc1cc2c(cc1OC)[C@@]13CCN4CC5=CCO[C@H]6CC(=O)N2[C@H]1[C@H]6[C@H]5C[C@H]43 | -0.591%
CNC(=O)Oc1ccc(N(C)C)c(C)c1 | -11.7%
NC(=O)O | -14.5%

Biological target: Bile acid receptor (Homo sapiens) (UniProt Q96RI1)
Assay: qHTS assay to identify small molecule agonists of the farnesoid-X-receptor (FXR) signaling pathway (AID 743220; active = well fitted activation curve with a large enough effect in the signal ratio in the repeat runs, not every such curve was filed as active; the % refers to the signal ratio)
Details: HEK293T FXR-UAS-bla, beta-lactamase FRET ratio, 16 h; series mostly up to 62.6 µM; activation: at the top concentration
In short: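 Beta-lactamase reporter under UAS control in GeneBLAzer FXR HEK 293T cells (5000/well) measured with LiveBLAzer FRET substrate after 2 h at room temperature. Compound exposure lasted 16 h at 37C.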

SMILES | activation
CCCCC(=O)Cl | -0.596% [at 81.1 µM]
CCCCCCI | -0.32%
CC(C)[N+](=O)[O-] | 1.33%
OC(c1ccccc1)(c1ccccc1)C1CCNCC1 | 1.22%
CN1CCN(C(=O)O[C@H]2c3nccnc3C(=O)N2c2ccc(Cl)cn2)CC1 | 0.83%
NC(=S)C(N)=S | -3.8%
COc1cc(OC)nc(Oc2cccc(Oc3nc(OC)cc(OC)n3)c2C(=O)O)n1 | 0.279%
CNC(=O)Oc1ccccc1C1OCCO1 | 2.18%
O=[N+]([O-])c1cccc2cccnc12 | 1.74% [at 81.1 µM]
OCCBr | -1.12%
CC(C)(C)NCC(O)c1cc(Cl)c(N)c(Cl)c1 (centres undefined) | 6.7%
CC(N)=S | -0.185%
O=[N+]([O-])c1ccc2c3c(cccc13)CC2 | -0.121%
CCOP(=O)(OCC)OP(=O)(OCC)OCC | 0.319%
C[C@@H]1CN(C2CCC(C#N)(c3ccc(F)cc3)CC2)CC[C@]1(C(=O)O)c1ccccc1 (some centres undefined) | 2.07%
N#CC(CCc1ccc(Cl)cc1)(Cn1cncn1)c1ccccc1 (centres undefined) | 0.506%
ClC(Cl)C(Cl)Cl | -0.681% [at 81.1 µM]
CC1(C(=O)Nc2ccc(O)c(Cl)c2Cl)CCCCC1 | -0.057%
CNC(=O)Oc1ccc(N(C)C)c(C)c1 | -0.634%

Test system: not listed separately
Assay: qHTS assay to identify small molecule antagonists of the farnesoid-X-receptor (FXR) signaling pathway - cell viability counter screen (AID 743221); also: nearly all actives have a fitted effect of over 50% in size
Details: FXR-bla HEK293T viability, CellTiter-Glo luminescence, 16 h; series mostly up to 62.6 µM; activity change, negative = cytotoxicity: at the top concentration
In short: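 In GeneBLAzer FXR-UAS-bla HEK 293T cells stimulated with 50 uM chenodeoxycholic acid (final), compounds acted for 16 h at 37 C. Viability was assessed afterwards by CellTiter-Glo luminescence.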

SMILES | activity change, negative = cytotoxicity
ClCCCN1CCN(c2cccc(Cl)c2)CC1 | 0.879%
C[C@]12CC[C@H]3[C@@H](CC=C4C[C@@H](O)CC[C@@]43C)[C@@H]1CC[C@@H]2O | 0.166%
CCCCC(=O)Cl | -0.167% [at 81.1 µM]
CCCCCCI | -4.86%
CC(C)[N+](=O)[O-] | -1.61%
OC(c1ccccc1)(c1ccccc1)C1CCNCC1 | -14.5%
CC(Cl)(Cl)[N+](=O)[O-] | 11.5%
C=C(C)CN(CC)c1c([N+](=O)[O-])cc(C(F)(F)F)cc1[N+](=O)[O-] | 6.92%
CN1CCN(C(=O)O[C@H]2c3nccnc3C(=O)N2c2ccc(Cl)cn2)CC1 | 9.25%
CCCCCCBr | -0.322% [at 81.1 µM]
NC(=S)C(N)=S | -13.1%
Cc1ncc2n1-c1ccc(Cl)cc1C(c1ccccc1F)=NC2 | 3.82%
COc1cccc(C(=O)NN(C(=O)c2cc(C)cc(C)c2)C(C)(C)C)c1C | 5.76%
O=C1c2ccccc2C(=O)c2ccccc21 | 8.03% [at 29.1 µM]
Cc1ncc(CNC(=O)N(CCCl)N=O)c(N)n1 | 12.2%
C[N+](C)=CCl | 4.58%
COc1cc(OC)nc(Oc2cccc(Oc3nc(OC)cc(OC)n3)c2C(=O)O)n1 | -16.5%
CNC(=O)Oc1ccccc1C1OCCO1 | 1.05%

SMILES | activity change, negative = cytotoxicity
O=[N+]([O-])c1cccc2cccnc12 | -0.68% [at 81.1 µM]
Cc1cc(C)nc(Nc2ccccc2)n1 | 28.6%
OCCBr | -3.08%
O=C(Nc1ccccc1)c1ccccc1I | 5.13%
CC(C)(C)NCC(O)c1cc(Cl)c(N)c(Cl)c1 (centres undefined) | 1.02%
CC(N)=S | -7.37%
O=[N+]([O-])c1ccc2c3c(cccc13)CC2 | -22.2%
CCOP(=O)(OCC)OP(=O)(OCC)OCC | -4.82%
CCC(=O)C(CCN(C)C)(c1ccccc1)c1ccccc1 | -30.7%
C[C@@H]1CN(C2CCC(C#N)(c3ccc(F)cc3)CC2)CC[C@]1(C(=O)O)c1ccccc1 (some centres undefined) | 0.0787%
N#CC(CCc1ccc(Cl)cc1)(Cn1cncn1)c1ccccc1 (centres undefined) | 4.76%
ClC(Cl)C(Cl)Cl | 0.502% [at 81.1 µM]
CC1CCC(=O)O1 (centres undefined) | 6.72%
C=CCC1=C(C)[C@@H](OC(=O)[C@@H]2[C@@H](C=C(C)C)C2(C)C)CC1=O | -11.9%
CS(=O)(=O)c1cc(C(F)(F)F)ccc1C(=O)c1cnoc1C1CC1 | 0.927%
COc1cc2c(cc1OC)[C@@]13CCN4CC5=CCO[C@H]6CC(=O)N2[C@H]1[C@H]6[C@H]5C[C@H]43 | 4.76%
CNC(=O)Oc1ccc(N(C)C)c(C)c1 | 0.549%
NC(=O)O | -0.34%
